D1 potentiator: enhances dopamine response at the human D1 receptor; AID 504651; HEK293 TREx D1 cells, calcium flux, dopamine EC20 potentiation; potentiation, % at 10 µM; P21728; 360,000 tested, 0.036% active; in the data active = potentiation above about 30%; note: 0% is about no effect
D3 ag: activates the human D3 dopamine receptor; P35462; max activation, %; 410,000 tested, 0.58% active; D3R DiscoveRx beta-arrestin cells, luminescence, 90 min; AID 652048; in the data active = max activation above about 30%; note: 0% is about no effect
Target sequence (P35462 whole entry, looked up): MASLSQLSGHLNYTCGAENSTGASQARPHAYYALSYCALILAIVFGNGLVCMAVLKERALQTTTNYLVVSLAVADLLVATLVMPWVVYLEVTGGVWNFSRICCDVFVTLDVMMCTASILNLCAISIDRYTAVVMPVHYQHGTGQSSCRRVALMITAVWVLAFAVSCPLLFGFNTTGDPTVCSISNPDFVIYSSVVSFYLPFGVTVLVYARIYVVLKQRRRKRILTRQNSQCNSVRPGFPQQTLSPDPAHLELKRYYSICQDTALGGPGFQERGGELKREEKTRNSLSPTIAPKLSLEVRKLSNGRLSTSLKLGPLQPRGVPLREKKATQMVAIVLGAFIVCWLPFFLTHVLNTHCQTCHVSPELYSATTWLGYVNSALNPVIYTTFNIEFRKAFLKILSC
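Cells at 1500/well, incubated overnight, then treated with pinned compounds (dopamine as control) for 90 min at 37 degrees C. DiscoveRx reagent added for 30 - 60 minutes at room temperature; luminescence read.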
D3 antag: D3 dopamine receptor (human) antagonism; D3R cells, DiscoveRx beta-arrestin luminescence, antagonist mode; hits give low values; P35462; max response, negative = inhibition, %; 360,000 tested, 2.5% active; AID 652054; in the data active = max response below about -50%; inconclusive = no clear call, values can overlap the other calls; note: % is set by controls: 0 for no effect and ±100 for the full control effect
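Cells expressing the human receptor were seeded at 1500 cells/well, incubated overnight at 37 degrees C in 5% CO2, then exposed to library compounds with dopamine controls for 90 minutes at 37 degrees C before luminescent detection.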
D1 ag: agonists of human D1 dopamine receptor | P21728 | HEK293 T-REx D1 cells, calcium flux, agonist mode | AID 504660 | activation, % at 2 µM | 360,000 tested, 1% active; in the data active = activation above about 30%; note: 0% is about no effect
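Agonism was scored from calcium flux recorded over 180 s (1 read/s) after pintool compound addition, following a 10-cycle baseline. Cells were inducible force-coupled HEK293 TREx D1, plated overnight at 30 C and loaded with no-wash calcium dye.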
D1 antagonist: blocks dopamine activation of the human D1 receptor; HEK293 TREx D1 cells, calcium flux, dopamine EC80; hits give low values; P21728; activity change, negative = inhibition, % at 10 µM; 360,000 tested, 3.2% active; in the data active = activity change below about -30%; note: % is set by controls: 0 for no effect and ±100 for the full control effect
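HEK293 T-REx cells expressing inducible, force-coupled D1 receptor; no-wash Ca dye, 30–90 min RT. Cmpd → 180 s read at 1 Hz → EC80 DA → 180 s read.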
Numbers without * were called inactive; ? = inconclusive; . = no result given; ! = a repeat was not active. In the library only some 6.1% were active in any assay of this set; here they are far more common.

SMILES	D1 potentiator	D3 ag	D3 antag	D1 ag	D1 antagonist
CC(=O)Nc1ccc(NC(=O)C2CC(=O)N(c3ccc(Cl)cc3)C2)cc1 (stereo not given)	-2	0	2	2	-1
Cc1ccc(-n2c3c(c(=O)[nH]c2=O)C(NC(=O)c2ccccc2C)(C(F)(F)F)C(=O)N3)cc1 (stereo not given)	-6	6	.	1	5
C[C@@]12CCC3[C@@](CCC4[C@@]3(C)CCC[C@@]4(C)C(=O)N3CCOCC3)(CC1=O)C2 (stereo not given in full)	.	31*	5	.	.
Cc1cc2c(s1)c1cnn(Cc3c(F)cccc3C(F)(F)F)c(=O)c1n2C	-6	.	.	9	-1
CCN(C(=O)Cn1nc(C)n2c(cc3cc(C)ccc32)c1=O)c1ccccc1	-6	2	-1	1	-43*
CSCCCN1CCC(n2nccc2NC(=O)CCCc2ccccc2)CC1	0	-47	-50*	3	11
O=C(O)CN1C(=O)/C(=C/c2ccc(N3CCCCC3)o2)SC1=S	8	2	-13	7	-14
CCOC(=O)Cc1csc(NC(=O)c2ccc3ccccc3n2)n1	-4	0	3	0	-4
O=C(N/N=C/c1ccccn1)c1[nH]c2ccc([N+](=O)[O-])cc2c1-c1ccccc1	-6	-8	-60*	3	-10
Cc1ccc(C)c2c1CCC(=Cc1ccccc1[N+](=O)[O-])C2=O	.	2	2	.	.
COc1ccc([N+](=O)[O-])cc1NC(=O)c1cn(-c2ccc(Cl)cc2)c(=O)c2ccccc12	-4	-2	-53*	4	-23
Cc1ccc(OCCCN2CCOCC2)c([N+](=O)[O-])c1	-3	-10	?	3	-1
O=C(CCCc1ccccc1)Nc1cccc([N+](=O)[O-])c1	-11	-3	-11	14	-37*
O=C(NCCN1CCN(c2cccc(Cl)c2)CC1)c1ccc(CSc2nc3ccncc3[nH]2)cc1	-14	49*	-21	2	-48*
CCN(CC(=O)N1CCOCC1)S(=O)(=O)c1ccc(F)cc1	27	-2	-3	1	2
Oc1cccc(/C=N/NC(=S)Nc2cccnc2)c1O	-1	25	46	1	1
Cc1cc(Br)ccc1NC(=O)CCSc1ccccc1	-2	1	8	1	1
O=S(=O)(Nc1cccc(F)c1)c1ccc2[nH]c3c(c2c1)CCCCC3	-2	-17	.	3	22
C=CCn1c(=O)/c(=C\c2ccccn2)s/c1=C(/C#N)C(=O)NCC1CCCO1 (stereo not given)	-5	4	0	151*	-28
CC(O)(c1ccc(F)c(F)c1)c1nc(/C=C/c2ccc(C(F)(F)F)cc2)cs1 (stereo not given)	.	-7	?	.	.
Nc1nc(SCCO)[nH]c(=O)c1NC(=O)c1ccco1	0	1	-10	0	-2
O=C(CNS(=O)(=O)c1c(Cl)cccc1Cl)OCc1csc(-c2ccccc2)n1	0	4	9	7	-48*
O=C(Cn1cc(CNC(=O)c2ccccc2)nn1)Nc1cc(C(F)(F)F)ccc1Cl	1	.	.	-1	-2
COc1ccc(CNc2ncc(-c3ccc(F)cc3)n2C)c2ccccc12	-11	-11	?	12	-36*
Cc1cc(C)n(/N=C/c2cc([N+](=O)[O-])ccc2O)c(=O)c1	-1	-24	-67*	6	-3
SMILES	D1 potentiator	D3 ag	D3 antag	D1 ag	D1 antagonist
O=C(O)c1cc(-n2nnnc2SCc2ccc([N+](=O)[O-])cc2)ccc1Cl	0	-7	-54*	0	1
C[C@H](NC(=O)N1CCn2c1nc1ccccc12)C(=O)NCc1ccc(F)cc1	-1	1	6	3	-11
C(=C\c1ccccc1)/CN1CCN(C(CCc2ccccc2)c2nnnn2C2CCCCC2)CC1 (stereo not given)	.	-20	-59*	.	.
COCC(C)NC(=O)c1cnn2c(C(F)F)cc(-c3ccccc3)nc12 (stereo not given)	-4	-13	.	1	0
O=C(NCCN1CCC(n2c(=O)[nH]c3ccccc32)CC1)c1ccc(OC(F)(F)F)cc1	.	-12	-86*	.	.
CCN(Cc1ccccc1)C(=O)Cn1c(=O)n(-c2cccc(C)c2)c(=O)c2c1c1cc(OC)ccc1n2C	0	5	.	3	-6
CC(C)Cn1c(-c2ccc(Br)cc2)c[nH]c1=S	-12	-31	0	43*	41
O=C(Nc1ccccc1)N1C2CCC1CC(O)(c1cccnc1)C2 (stereo not given)	0	-13	-15	4	-2
COC(=O)c1ccccc1NC(=O)CSc1nccn1C	-2	9	5	-1	-1
Cc1ccc(S(=O)(=O)NCCSCc2ccccc2)cc1	-2	-3	7	4	-30*
Cc1cc(/C=N/NC(=O)c2ccc(O)cc2)c(C)n1C1CC1	-3	-3	-54*	1	6
O=C(CC(c1cccs1)N1Cc2ccccc2C1=O)Nc1ccc(Cl)cc1 (stereo not given)	0	-21	.	19	4
CC(C)NC(=O)C1CCN(C2CCN(C(=O)Cc3ccc4c(c3)OCO4)CC2)CC1	-4	-18	-14	0	-33*
CCc1ccccc1N(C)C(=O)c1cn(-c2cccc(OC)c2)c(=O)c2ccccc12	-3	-8	.	2	1
O=C1Nc2ccccc2N(O)N1c1ccc(S(=O)(=O)Nc2ccccn2)cc1	-2	-4	-14	0	-50*
COc1ccc(/C=N/Nc2ncnc3sc(C)c(C)c23)cc1	-5	-11	-1	2	-9
Cc1ccc(C(=O)O/N=C/c2c(N3CCOCC3)n(C)c3ccccc23)cc1	-3	53*	46	1	10
COc1cc(CC(=O)OCC(=O)N2CC(=O)Nc3ccccc32)cc(OC)c1OC	-4	-1	-13	1	-33*
CCN1CCN(c2ncnc3scc(-c4ccc(C)cc4)c23)CC1	0	-7	-92*	1	8
CCN1C[C@@H]2[C@@H]3C(=O)N(Cc4ccccc4)C(=O)[C@@H]3[C@](C)(C1=O)N2C(=O)c1ccc(Cl)cc1	.	3	7	.	.
COc1ccc(C(=O)NCCc2ccccc2)cc1OC	-3	-10	-14	2	36
Cc1cccc(C)c1NC(=O)c1cc(S(N)(=O)=O)c(Cl)cc1O	.	-1	.	.	.
COC(=O)c1ccc(CN2CCN(C3CCCCC3)C(CCO)C2)cc1 (stereo not given)	-1	-6	7	-1	0
CN(Cc1ccccc1)C(=O)c1nc2ccccn2c1CNCCn1cccn1	0	-7	-6	10	-4
Cc1ccc(N/N=C(\C#N)C(N)=S)c(C)c1	-12	8	4	37*	-35*
CC(=Nc1ccc(O)cc1)c1sc2ccccc2c1O	1	0	-9	53*	0
COc1ccc(-c2ccc(-c3noc(-c4ccco4)n3)c(OC)n2)cc1	-4	37*	28	0	14

Compound activity deposited in PubChem BioAssay by National Center for Advancing Translational Sciences (NCATS).
